Screening results (PubChem)
Shown are actives, neighbours in structure and some others; about 2.1% of the full set was active somewhere.
PD-1 reversal = activators reversing PD-1 mediated T-cell inhibition, primary screen, luminescence, primary human CD4 T cells, PD-L1 beads. CellTiter-Glo 96 h. activation, % (no concentration beside the values). 29,000 tested, under 10 active; call rule not given here
YB-1 expression = inhibitors of YB-1 gene expression, primary screen, cell-based, fluorescence; U2OS, qRT-PCR YB-1 vs CDIP delta delta Cp, 16 h; hits give high values; zero = DMSO, each unit about twofold; delta delta Cp (YB-1 minus CDIP) (no concentration beside the values); 30,000 compounds, 0.37% hits; AID 434959, 2010;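 active = delta delta Cp rounded down to an integer at or above 3, about 3 SD of DMSO wells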;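 note: higher means less YB-1 transcript or more CDIP transcript relative to DMSO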
ROS inducer = ROS inducers in U2OS cancer cells, primary screen, cell-based, H2DCF-DA fluorescence | U2OS ROS induction | ROS induction (% of piperlongumine), % at 10 µM | 46,000 compounds, 2% hits; in the data active = ROS induction above about 79%, passing the limit was not always enough; inconclusive = no clear call, values can overlap the other calls
A number is an active result; . = inactive; ? = inconclusive; / = no result given.

SMILES	PD-1 reversal	YB-1 expression	ROS inducer
CN(C(=O)c1ccccc1)c1ccccc1	/	/	.
COc1ccc(C#Cc2ccc3c(c2)[C@]2(C(=O)N3)[C@H](C(=O)N3CCc4cc(OC)c(OC)cc4C3)[C@H]3C(=O)O[C@H](c4ccccc4)[C@H](c4ccccc4)N3[C@@H]2c2ccc(OCCO)cc2)cc1	/	.	.
O=C1O[C@@H](c2ccccc2)[C@@H](c2ccccc2)N2[C@@H](c3ccc(OCCO)cc3)[C@]3(C(=O)Nc4ccc(C#CC5=CCCCC5)cc43)[C@@H](C(=O)O)[C@H]12	/	.	159.2
C[C@H](CO)N1C[C@H](C)[C@@H](CN(C)Cc2ccc(C(F)(F)F)cc2)Oc2ccc(NS(=O)(=O)c3ccc(Cl)cc3)cc2C1=O	.	.	.
CC(=O)N1CCN(c2ccc([N+](=O)[O-])c(NCc3cccnc3)c2)CC1	.	/	.
CCC1=NC(C(F)(F)F)(C(F)(F)F)C2=C(CC(C)(C)CC2=O)N1Cc1ccccc1	.	.	120.4
C[C@@H]1CCCCO[C@@H](CN(C)Cc2ccncc2)[C@@H](C)CN([C@H](C)CO)C(=O)c2cc(NC(=O)C3CCCCC3)ccc2O1	.	.	.
COC(=O)c1cc(C)nc(Sc2ccccc2NC(=O)Nc2ccc(Cl)cc2)n1	.	.	.
O=C(CSc1ccc(F)cc1Cl)C12CC3CC(CC(C3)C1)C2	.	7.2	.
C[C@H](CO)N1C[C@H](C)[C@H](CN(C)Cc2ccc(Oc3ccccc3)cc2)Oc2ccc(NS(=O)(=O)c3cn(C)cn3)cc2CC1=O	.	.	.
Cc1nc(-c2cc(C#N)c(SCCNS(=O)(=O)c3ccc(C(C)(C)C)cc3)nc2C)cs1	.	.	.
COc1ccc(S(=O)(=O)N(C)CC(=O)Nc2cccc(C(F)(F)F)c2)cc1C	.	/	.
CC(C)c1ccc(S(=O)(=O)NCCOC23CC4CC(CC(C4)C2)C3)cc1	/	/	.
C[C@@H]1CN([C@@H](C)CO)C(=O)c2cc(NS(=O)(=O)c3ccc(Cl)cc3)ccc2O[C@@H]1CN(C)Cc1ccccc1	/	.	.
O=C(c1ccc(Cl)cc1)N1CCN(c2ccc([N+](=O)[O-])c(NCc3ccccn3)c2)CC1	.	/	.
CNC[C@@H]1Oc2ccc(NC(=O)CCN3CCOCC3)cc2CC(=O)N([C@@H](C)CO)C[C@@H]1C	/	.	.
C[C@H]1CN([C@@H](C)CO)C(=O)Cc2cc(NS(=O)(=O)c3ccc(Cl)cc3)ccc2O[C@H]1CN(C)Cc1ccc(Cl)c(Cl)c1	.	.	.
CC(=O)OC[C@H]1O[C@@H](Oc2cc(OC(C)=O)c3c(=O)cc(-c4ccc(OC(C)=O)cc4)oc3c2)[C@H](OC(C)=O)[C@@H](OC(C)=O)[C@@H]1OC(C)=O	/	.	246
COc1cc2cc(C)nc(Cc3cccc4ccccc34)c2cc1OC	.	.	.
CCC(C)OC(=O)CSc1ncnc2sc3c(c12)CCC(C)C3 (stereo not drawn)	/	/	.
C[C@H](CO)N1C[C@H](C)[C@H](CN(C)C(=O)Nc2ccc3c(c2)OCO3)Oc2ccc(NC(=O)Nc3cccc4ccccc34)cc2C1=O	.	.	79
C[C@@H]1C[C@@H]2O[C@H]2/C=C/C=C\C(=O)Cc2c(Cl)c(O)cc(O)c2C(=O)O1	.	.	140
CCOC(=O)c1nnn2c1nc(N(Cc1ccccc1)Cc1ccccc1)c1ccccc12	.	.	173
C[C@@H]1CN([C@@H](C)CO)C(=O)Cc2cc(NC(=O)Cn3cnnn3)ccc2O[C@@H]1CN(C)Cc1ccncc1	/	.	.
COc1ccc(NC(=O)Nc2ccc3c(c2)C(=O)N([C@H](C)CO)C[C@H](C)[C@H](CN(C)C(=O)Nc2ccc(OC)cc2)OCCCC[C@@H](C)O3)cc1	/	.	.
SMILES	PD-1 reversal	YB-1 expression	ROS inducer
Cc1ccc(Cn2c(SCc3cccc(C(F)(F)F)c3)nc3ccncc32)cc1	/	/	.
C[C@@H]1O[C@@H](O[C@H]2[C@H](O[C@H]3CC[C@@]4(C)C(CC[C@]5(C)C4CC=C4C6CC(C)(C)CC[C@]6(C(=O)O[C@@H]6O[C@H](CO[C@@H]7O[C@H](CO)[C@@H](O[C@@H]8O[C@@H](C)[C@H](O)[C@@H](O)[C@H]8O)[C@H](O)[C@H]7O)[C@@H](O)[C@H](O)[C@H]6O)CC[C@]45C)[C@]3(C)CO)OC[C@H](O)[C@@H]2O)[C@H](O)[C@H](O)[C@H]1O (stereo partly drawn)	/	.	.
Cc1nc2c3ccccc3n(CC(=O)c3ccc(Br)cc3)c(=O)n2n1	/	/	.
C[C@@H]1CCCCO[C@H](CN(C)C(=O)Nc2ccc3c(c2)OCO3)[C@@H](C)CN([C@H](C)CO)C(=O)c2cc(NC(=O)CCC(F)(F)F)ccc2O1	.	.	.
Cn1c(-c2nonc2NC(=O)c2ccccc2Br)nc2ccccc21	.	/	102
COc1ccc(-c2cc(C)nc(SCC(=O)c3cccc([N+](=O)[O-])c3)n2)cc1	.	/	92
C=CCNC(=O)[C@H]1[C@@H]2C(=O)O[C@@H](c3ccccc3)[C@@H](c3ccccc3)N2[C@@H](c2ccccc2OCCO)[C@]12C(=O)Nc1ccc(C#Cc3ccc(OC)cc3)cc12	/	.	.
CN(C)S(=O)(=O)c1ccc2c(c1)/C(=C/c1cc3c([nH]1)CCCC3)C(=O)N2	.	.	98
C[C@H]1CN([C@@H](C)CO)C(=O)Cc2cc(NC(=O)CCN3CCOCC3)ccc2O[C@@H]1CN(C)Cc1ccc(Cl)c(Cl)c1	.	.	90
C[C@@H]1CN([C@H](C)CO)C(=O)Cc2cc(NS(=O)(=O)c3cccs3)ccc2O[C@H]1CN(C)S(C)(=O)=O	/	.	.
Cc1ccc2c(c1)c1nc3ccccc3nc1n2CC(=O)OCc1ccccc1	/	/	.
CCc1ccccc1NC(=O)c1cc2c(=O)n3ccccc3nc2n1C	/	/	.
C[C@@H]1CN([C@H](C)CO)C(=O)c2cccc(NC(=O)Nc3cccc4ccccc34)c2O[C@H]1CN(C)S(=O)(=O)c1ccc(F)cc1	.	.	110.5
Cc1sc2nc3c4ccccc4c(NCC4CCCO4)nn3c(=O)c2c1C (stereo not drawn)	.	.	.
CC(C)(C)C1CCC2(CC1)C(C#N)C2(C#N)C(=O)c1ccccc1 (stereo not drawn)	.	.	159
COc1ccc(CN(C)C[C@@H]2OCCCC[C@@H](C)Oc3ccc(NC(=O)Nc4ccc(F)cc4)cc3C(=O)N([C@H](C)CO)C[C@@H]2C)cc1	/	.	119.4
COc1ccc(NC(=O)Nc2ccc3c(c2)C(=O)N([C@H](C)CO)C[C@H](C)[C@H](CN(C)Cc2ccc(C(=O)O)cc2)OCCCC[C@@H](C)O3)cc1	.	.	.
CC(C)(C)c1ccc(C(=O)N2CCN(c3ccc([N+](=O)[O-])c(NCc4cccnc4)c3)CC2)cc1	.	/	106
Cn1ccc(/C=C2/CCC/C(=C\c3ccn(C)n3)C2=O)n1	/	/	.
C[C@@H]1CCCCO[C@@H](CN(C)C(=O)C2CCCCC2)[C@@H](C)CN([C@H](C)CO)C(=O)c2cc(NC(=O)Nc3cccc4ccccc34)ccc2O1	.	.	102.0
COC(=O)c1cc(NC(=O)c2cccc(Cl)c2)cc(C(=O)OC)c1	/	/	.
NNC(=O)c1cc(COc2c(Cl)cccc2Cl)on1	/	/	.
COc1cc(Br)cc(/C=N/N(CCO)C2=NS(=O)(=O)c3ccccc32)c1OC	/	/	115
C[C@H](CO)N1C[C@H](C)[C@H](CN(C)Cc2ccccc2)Oc2ccc(NS(=O)(=O)c3ccc(Cl)cc3)cc2C1=O	.	6.13	.
CCOC(=O)CSc1sc(C(=O)OCC)c2c1S(=O)(=O)N(C)c1ccccc1-2	.	.	112
COc1ccc(C(=O)Nc2ccc(-c3cn4ccccc4n3)cc2)cc1	/	/	.
